Test [1] can be described thus: qHTS drug screen for cell cycle checkpoint inhibitors in PARPi-resistant BRCA-mutant ovarian cancer cell lines. (AID 1963452). The conditions noted are these: PEO1/OlaR viability, CellTiter-Glo luminescence, 96 h, stronger effect = lower value. In short, it runs like this:
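PEO1, PEO4 and PEO1/OlaR ovarian cancer cells, 600 per well, exposed 96 h at 37C to a dilution series. Viability read by CellTiter-Glo luminescence, normalized to DMSO and empty wells; activity summarized as Z-AUC.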

The nature of test [2]: qHTS for identification of novel therapeutic agents for treatment of microphthalmiaassociated transcription factor (MiT) renal cell carcinoma (RCC) (AID 1963991). The conditions noted are these: CellTiter-Glo, 48 h, stronger effect = lower value. Put shortly: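 Viability of three TFE3-fusion renal carcinoma lines measured by CellTiter-Glo after 48 h treatment with each of 1912 compounds at 11 concentrations. Responses scaled between DMSO (100%) and empty wells (0%) before curve fitting.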

[3] abbreviates: measured here: PEO1 parental Z-AUC.
[4] abbreviates: TFE3-RCC UOK109 viability, measured here: UOK109 Z-AUC.
Where [5] appears, read: TFE3-RCC viability, measured here: UOK124 Z-AUC.
[6] abbreviates: TFE3-RCC viability, measured here: UOK145 Z-AUC.

The structures appear in SMILES notation. Inconclusive results are not listed. The source made the active and inactive calls. Calls follow the shape of the full dose curve.

As for `C[C@H](NC(=O)C(=O)Nc1ccccc1C(C)(C)C)C(=O)N[C@@H](CC(=O)O)C(=O)COc1c(F)c(F)cc(F)c1F`, the Z-AUC is 0.426 (inactive) in test [1], 0.799 in test [1] (setting [3]) and 1.06 in test [1] (measured here: PEO4 Z-AUC).
On the same counts, the results for `NC(=O)c1cccc(-c2cc(Nc3ccc(OC(F)(F)F)cc3)ncn2)c1` are 1.26 (inactive), 0.548 and 0.648.
On the same counts, the results for `COc1ccc(-c2coc3cc(O)cc(O)c3c2=O)cc1` are 1.34 (inactive), 0.911 and 1.85.
For the compound `O=C1C[C@@H](c2ccc(O)cc2)Oc2cc(O)cc(O)c21`, the Z-AUC in test [1] is 0.649 (inactive); in test [1] (setting [3]), 1.18; in test [1] (measured here: PEO4 Z-AUC) it was 1.28. The results for the z-score in test [2] (setting [4]), in test [2] (setting [5]) and in test [2] (setting [6]) were 0.38, 0.851 and 0.18, respectively.
Consider `N[C@H](CSC(c1ccccc1)(c1ccccc1)c1ccccc1)C(=O)O`, for which the figures for the Z-AUC in test [1], in test [1] (setting [3]) and in test [1] (measured here: PEO4 Z-AUC) were 0.731 (inactive), 0.902 and 0.85, respectively.
On the same counts, the results for `O=C(Nc1ccccc1-c1cn2c(CN3CCNCC3)csc2n1)c1cnc2ccccc2n1` are 0.244 (inactive), 0.118 and -0.298.
With `Clc1cc(Cl)cc(CNc2ncncc2-c2ccc3c(c2)OCO3)c1`, the results for the Z-AUC in test [1], in test [1] (setting [3]) and in test [1] (measured here: PEO4 Z-AUC) were 0.335 (inactive), -0.24 and -0.467, respectively.
On to `CC(C)(Cc1ccc2ccccc2c1)NC[C@@H](O)COc1cccc(Cl)c1C#N`, for which the Z-AUC in test [1] is 0.779 (inactive); in test [1] (setting [3]) it was 1.04; in test [1] (measured here: PEO4 Z-AUC), 0.976.
As to `O=c1cc(-c2ccccc2)oc2cc(O)cc(O)c12`, the figures for the Z-AUC in test [1], in test [1] (setting [3]) and in test [1] (measured here: PEO4 Z-AUC) were 1.05 (inactive), 1.12 and 1.3, respectively. Besides, the z-score in test [2] (setting [4]) came to 0.364; in test [2] (setting [5]), 0.638; in test [2] (setting [6]), 0.538.
On to `Cc1ccn(-c2ccc(-c3ncco3)cc2)c(=O)c1-c1ccc2nc(N)ncc2c1`, for which the values for the Z-AUC in test [1], in test [1] (setting [3]) and in test [1] (measured here: PEO4 Z-AUC) were 1.02 (inactive), 0.788 and 1.07, respectively.
Take `CCc1ccc(OCc2ccccc2C(=O)Nc2ccc3nc(C)cc(N)c3c2)cc1`: the Z-AUC was -0.061 (inactive) in test [1], -0.206 in test [1] (setting [3]) and -0.159 in test [1] (measured here: PEO4 Z-AUC).
On the same counts, the results for `CC1(C)CCC(CN2CCN(c3ccc(C(=O)NS(=O)(=O)c4ccc(NCC5CCOCC5)c([N+](=O)[O-])c4)c(Oc4cnc5[nH]ccc5c4)c3)CC2)=C(c2ccc(Cl)cc2)C1` are 0.0291 (inactive), 0.742 and 0.833.
Regarding `CC(C)(C)NC(=O)Nc1cccc(Nc2ncc(F)c(NC(C)(C)CO)n2)c1`, the Z-AUC was -0.707 (inactive) in test [1], -1.21 in test [1] (setting [3]) and -1.05 in test [1] (measured here: PEO4 Z-AUC). Moreover, the z-score in test [2] (setting [4]) is 1.09; in test [2] (setting [5]), -0.121; in test [2] (setting [6]) it was 0.237.
Regarding `COCCOc1nc(-c2ccc(Cl)c(Cl)c2)n(-c2ccc(NC(=O)CCl)cc2)n1`, the figures for the Z-AUC in test [1], in test [1] (setting [3]) and in test [1] (measured here: PEO4 Z-AUC) were -0.18 (inactive), 0.0816 and -0.069, respectively.
With `Clc1ccc(COC(Cn2ccnc2)c2ccc(Cl)cc2Cl)cc1` (stereo not drawn), the results for the Z-AUC in test [1], in test [1] (setting [3]) and in test [1] (measured here: PEO4 Z-AUC) were 0.343 (inactive), 0.179 and 0.161, respectively.
On the same counts, the results for `Cc1ccc(C(C)(O)c2nc3ccccc3s2)c(C)c1` (stereo not drawn) are 0.398 (inactive), 0.537 and 0.368.
On the same counts, the results for `Cc1ccc(C(=O)Nc2cccc(C(F)(F)F)c2)cc1Nc1nc(-c2cccnc2)nc2c1cnn2C` are 0.462 (inactive), 0.182 and 0.562.
Turning to `COc1cc(Nc2ncc(F)c(Nc3ccc4c(n3)NC(=O)C(C)(C)O4)n2)cc(OC)c1OC`, the Z-AUC in test [1] is 0.179 (inactive); in test [1] (setting [3]), 0.902; in test [1] (measured here: PEO4 Z-AUC), 1.16.
On the same counts, the results for `COc1ccc(-c2cc(=O)c3c(O)cc(O)cc3o2)cc1O` are 0.388 (inactive), 0.498 and 0.413.
On the same counts, the results for `O=C(O)CCC1CCC(c2cc(F)ccc2F)(S(=O)(=O)c2ccc(Cl)cc2)CC1` (stereo not drawn) are 1.02 (inactive), 0.969 and 0.83.
Regarding `COc1ccc2cccc(CCNC(C)=O)c2c1`, the Z-AUC in test [1] is -0.374 (inactive); in test [1] (setting [3]) it was -0.478; in test [1] (measured here: PEO4 Z-AUC) it was -0.326. The values for the z-score in test [2] (setting [4]), in test [2] (setting [5]) and in test [2] (setting [6]) were 0.892, 0.661 and 0.732, respectively.
On to `CC(C)=CC[C@@H](O)C1=CC(=O)c2c(O)ccc(O)c2C1=O`, for which the Z-AUC was -0.228 (inactive) in test [1], -0.402 in test [1] (setting [3]) and -0.229 in test [1] (measured here: PEO4 Z-AUC).

These data come from PubChem BioAssay (NCATS).
